Data from PubChem BioAssay.
Activity calls are given as the source filed them.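 How the source made its calls, unless noted: active means inhibition of the reporter signal at or above 50%; inactive means inhibition below 50%.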

Key:
[1] = inhibitors of TNFa-induced NFkB p65 translocation, primary screen, imaging, HUVEC, MLSMR starter and 10KST1 sets (AID 438;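 active means inhibition above 20% together with a positive visual image hit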;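 further: compound added about 3h40 before a 20 min TNFalpha stimulation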;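 on inhibition: signal is the nuclear over cytoplasmic p65 intensity ratio per well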); conditions: HUVEC TNFa-induced p65 nuclear translocation; cell count: measured here: nuclei count (cytotoxicity indicator), at 2.08 µM; inhibition: at 2 µM, stronger effect = higher value, 0% TNFa-plus-vehicle, 100% no-TNFa wells
[2] = inhibitors of mutant huntingtin aggregation, primary screen, imaging, exon1htt(103Q)mCFP cells, high-content imaging (AID 483;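 active means visual image review flags a hit and inhibition of aggregation exceeds 20%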;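 further: compound exposure lasted 3 days before fixation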;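 on nuclei count: percent of the per-plate median nuclei count of sample wells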); conditions: exon1htt(103Q)mCFP cell line, aggregate imaging, at 2 µM; inhibition of aggregation: stronger effect = higher value; nuclei count: measured here: cell count, toxicity
[3] = inhibitors of E-selectin induction by TNFa, primary screen, imaging, HUVEC, immunofluorescence, MLSMR starter and 10KST1 sets (AID 487;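 active means visually confirmed hit in the image check and inhibition above 20%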;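 on inhibition: signal is fraction of cell area covered by stained E-selectin grains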;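 on nuclei count: 100% = median nuclei count of all wells on the same plate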); conditions: HUVEC TNFalpha-induced E-selectin immunofluorescence imaging, at 2 µM; inhibition: stronger effect = higher value; nuclei count: measured here: cell number, toxicity
[4] = target: Voltage-gated potassium channel subunit beta-2 (Rattus norvegicus) (UniProt P62483); assay: KvBeta enzyme negative modulators, primary screen, biochemical, NADPH fluorescence (AID 622;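 active means fluorescence slope higher than the sample average by over 3 SD, cut at about -0.22 in these data, passing the limit was not always enough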;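 further: slope of raw intensity against log time taken from 70 to 1610 s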); conditions: recombinant KvBeta, 4-cyanobenzaldehyde reduction, at 10 µM, stronger effect = higher value
[5] = target: Voltage-gated potassium channel subunit beta-2 (Rattus norvegicus) (UniProt P62483); assay: KvBeta positive modulators, primary screen, biochemical, NADPH fluorescence (AID 623;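 active means NADPH fluorescence slope more negative than the mean of all samples by about 3 SD, 99.7% confidence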;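 further: fluorescence intensity change per second fitted from 20 to 320 s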); conditions: Recombinant KvBeta, NADPH fluorescence decrease slope, 10 min; at 10 µM; stronger effect = lower value
[6] = target: Alpha-2C adrenergic receptor (Homo sapiens) (UniProt P18825); assay: modulators of alpha2C/GIRK thallium flux, primary screen, cell-based, HEK293 alpha2C/GIRK1/2 (AID 624;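 active means fluorescence slope after compound addition differing from the mean of all screened samples at 99.7% confidence, in either direction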;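 further: slope of fluorescence ratio to pre-addition baseline per second over 15 to 24 s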); conditions: thallium flux BTC fluorescence, at 10 µM, actives lie on both sides
[7] = inhibitors of Sendai virus-induced IRF3 signaling, primary screen, TLR/RLR signaling modifier project, cell-based, Sendai virus stimulus, luciferase, 10K MLSCN set (AID 602276;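 active means inhibition at or above 50% at 10 µM; inactive means inhibition below 50%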;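 further: firefly luciferase from ISG56 promoter only with Renilla not read in this screen; 0% = Sendai virus plus DMSO and 100% = medium plus DMSO without virus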); conditions: HEK293 RL24 IRF3 luciferase reporter, at 10 µM, stronger effect = higher value
[8] = inhibitors of poly I:C-induced TLR3 signaling, primary screen, cell-based, poly I:C stimulus, luciferase, 10K MLSCN set (AID 602277); conditions: HEK293-TLR3 RL24 IRF3 luciferase reporter, at 10 µM, stronger effect = higher value

Chain of Alpha-2C adrenergic receptor (Homo sapiens) (P18825 whole entry, looked up): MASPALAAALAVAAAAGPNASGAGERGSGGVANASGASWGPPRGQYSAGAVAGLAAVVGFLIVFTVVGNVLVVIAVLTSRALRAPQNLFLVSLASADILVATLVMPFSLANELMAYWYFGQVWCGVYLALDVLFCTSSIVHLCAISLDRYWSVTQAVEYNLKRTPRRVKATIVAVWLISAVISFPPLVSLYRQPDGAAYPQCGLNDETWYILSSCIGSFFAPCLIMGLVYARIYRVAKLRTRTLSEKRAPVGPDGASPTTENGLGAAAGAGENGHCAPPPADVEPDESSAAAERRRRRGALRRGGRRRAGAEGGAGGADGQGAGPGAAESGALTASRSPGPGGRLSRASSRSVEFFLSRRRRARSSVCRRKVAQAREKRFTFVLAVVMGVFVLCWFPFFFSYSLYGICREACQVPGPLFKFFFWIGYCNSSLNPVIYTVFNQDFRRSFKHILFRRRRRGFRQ
Chain of Voltage-gated potassium channel subunit beta-2 (Rattus norvegicus) (P62483 whole entry, looked up): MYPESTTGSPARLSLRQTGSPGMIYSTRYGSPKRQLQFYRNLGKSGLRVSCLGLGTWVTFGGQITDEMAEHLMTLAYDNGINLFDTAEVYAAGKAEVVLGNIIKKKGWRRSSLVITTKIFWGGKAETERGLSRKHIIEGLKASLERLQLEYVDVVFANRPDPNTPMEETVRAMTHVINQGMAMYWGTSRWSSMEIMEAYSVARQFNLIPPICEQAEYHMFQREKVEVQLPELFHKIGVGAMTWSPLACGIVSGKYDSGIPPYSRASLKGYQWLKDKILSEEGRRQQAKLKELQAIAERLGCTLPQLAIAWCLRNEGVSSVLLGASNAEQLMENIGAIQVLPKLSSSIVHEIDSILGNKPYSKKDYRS

Compound	cell count [1]	inhibition [1]	inhibition of aggregation [2]	nuclei count [2]	inhibition [3]	nuclei count [3]	fluorescence slope [4]	NADPH fluorescence slope [5]	slope [6]	inhibition [7]	inhibition [8]
c1ccc(-c2oc3ncnc(NCCN4CCOCC4)c3c2-c2ccccc2)cc1	365	-11.4% (inactive)	-1.8% (inactive)	102%	-121% (inactive)	106%	-0.512 (inactive)	-8.4e-05 (inactive)	0.00536 (inactive)	13.9% (inactive)	16% (inactive)
CCOc1cc(C2C3=C(CCCC3=O)N(C)C3=C2C(=O)CCC3)cc(Cl)c1O	413	12.5% (inactive)	-3.2% (inactive)	94.1%	-17.1% (inactive)	112%	-0.43 (inactive)	5.6e-06 (inactive)	0.00638 (inactive)	4.36% (inactive)	26.6% (inactive)
CCc1c(C)c2ccc(OCC(=O)OC)cc2oc1=O	342	2.2% (inactive)	9.8% (inactive)	78.5%	32.2% (inactive)	97.7%	-0.165 (inactive)	-1.1e-05 (inactive)	0.00537 (inactive)	12.5% (inactive)	18.6% (inactive)
COc1cccc(NC(=O)N2CCCC2C(=O)NC(C)C)c1 (configuration not stated)	436	1.5% (inactive)	-4.5% (inactive)	121%	-49.5% (inactive)	114%	-0.601 (inactive)	-2.2e-05 (inactive)	0.00309 (inactive)	10.9% (inactive)	13.7% (inactive)
COc1ccc(-c2nc(C)sc2CC(=O)O)cc1	533	-15.7% (inactive)	21% (inactive)	93.9%	-1.1% (inactive)	101%	-0.463 (inactive)	-8.6e-06 (inactive)	0.00658 (inactive)	11.4% (inactive)	28.3% (inactive)
O=C(CCS(=O)(=O)c1cc(Br)cc2c1N(C(=O)C1CC1)CC2)NCC1CCCO1 (configuration not stated)	415	-0.6% (inactive)	-16.1% (inactive)	105%	-15.8% (inactive)	85.8%	-0.314 (inactive)	-1.2e-05 (inactive)	0.00703 (inactive)	12.5% (inactive)	-10.9% (inactive)
CCOC(=O)CC12CN3CN(C1)CC(CC(=O)OCC)(C3)C2=O	596	-28.6% (inactive)	7.3% (inactive)	83.7%	-54.7% (inactive)	110%	-0.497 (inactive)	-2.2e-05 (inactive)	0.00533 (inactive)	-1.85% (inactive)	25.3% (inactive)
CCn1c(CSc2nc(C)cc(C)n2)nnc1SCC(=O)Nc1ccccc1	579	1.9% (inactive)	-15.5% (inactive)	101%	-38.7% (inactive)	142%	-0.436 (inactive)	-3.8e-05 (inactive)	0.00615 (inactive)	-15.1% (inactive)	-10.7% (inactive)
c1ccc(CC2CCN(C(c3cccs3)c3nnnn3C3CCCC3)CC2)cc1 (configuration not stated)	743	-37.8% (inactive)	7.1% (inactive)	108%	-31.1% (inactive)	99.9%	-0.558 (inactive)	3.9e-05 (inactive)	0.00517 (inactive)	-0.349% (inactive)	20.3% (inactive)
CCOC(=O)C1=C(C)N(C)C(=O)NC1c1ccccc1OC (configuration not stated)	692	-11.4% (inactive)	-20.9% (inactive)	92.6%	50.2% (inactive)	93.2%	-0.4 (inactive)	-1.2e-05 (inactive)	0.00553 (inactive)	16.2% (inactive)	33.7% (inactive)
CCCCC(=O)NCCc1cc2c(C)ccc(C)c2[nH]c1=O	699	-1% (inactive)	-22.4% (inactive)	105%	-13.4% (inactive)	102%	-0.552 (inactive)	-3.7e-05 (inactive)	0.00563 (inactive)	10.6% (inactive)	22.7% (inactive)
Brc1ccc2[nH]c3nc(SCCN4CCOCC4)nnc3c2c1	683	-6.3% (inactive)	9% (inactive)	84.2%	-31.6% (inactive)	114%	-0.56 (inactive)	1.6e-05 (inactive)	0.00594 (inactive)	-18.9% (inactive)	-40.9% (inactive)
